{
  "source": "PubChem BioAssay (NCI)",
  "note": "The panel holds about 83,000 compounds, 20% with a hit somewhere; the sample as a whole holds those more often.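 Activity criterion: percent growth below 10, measured after cells in 96-well plates were exposed to a single compound concentration for 48 hours.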 Calls of active or inactive are those of the source.",
  "data": [
    {"test_system": "HS 578T breast", "assay": "NCI-60 one-dose screen, 48 h (100 = growth as untreated, 0 = no growth, -100 = all killed)", "conditions": "10 µM", "values": [
      {"molecule": "CC1=CC(=O)c2ccccc2C1=O", "growth": "103% (inactive)"},
      {"molecule": "O=C(Nc1ccccc1)OCCc1ccccc1", "growth": "120% (inactive)"},
      {"molecule": "COc1ccccc1N1CCN(C(=S)Nc2ccccc2)CC1", "growth": "104% (inactive)"},
      {"molecule": "O=C1OC(c2ccc(F)cc2)CC1CN1CCOCC1", "note": "(centres undefined)", "growth": "113% (inactive)"},
      {"molecule": "COC(=O)CCCCC1=CCC2C(=O)C=C(O)C2C1", "note": "(centres undefined)", "growth": "108% (inactive)"},
      {"molecule": "CCOC(=O)CCCS(C)(=O)=O", "growth": "101% (inactive)"},
      {"molecule": "Nc1ccc(NC(=O)c2cccc(N)c2)cc1", "growth": "97.1% (inactive)"},
      {"molecule": "CCN(CC)CCNc1ccc(CO)c2sc3ccccc3c(=O)c12", "growth": "64.8% (inactive)"},
      {"molecule": "CCOC(=O)c1cc(/C=C/c2ccc(Cl)cc2Cl)on1", "growth": "71.8% (inactive)"},
      {"molecule": "O=[N+]([O-])c1ccccc1S(=O)c1ccccc1[N+](=O)[O-]", "growth": "106% (inactive)"},
      {"molecule": "COc1cccc(Sc2ccc([N+](=O)[O-])c3no[n+]([O-])c23)c1", "growth": "67.9% (inactive)"},
      {"molecule": "O=C(NC1CCCCC1)OCc1c(COC(=O)NC2CCCCC2)c(-c2ccc(Cl)c(Cl)c2)n2c1CCC2", "growth": "39.7% (inactive)"},
      {"molecule": "O=C1OC(=O)C2C1C1(Cl)C(Cl)=C(Cl)C2(Cl)C2C(=O)OC(=O)C21", "note": "(centres undefined)", "growth": "113% (inactive)"},
      {"molecule": "c1ccc(Cc2ccccc2)cc1", "growth": "76.6% (inactive)"},
      {"molecule": "COc1ccc2c(NCCCCCCCCNc3c4ccccc4nc4cc(OC)ccc34)c3ccccc3nc2c1", "growth": "-45.9% (active)"},
      {"molecule": "CCCC(=O)c1cc(C)ccc1OC", "growth": "118% (inactive)"}
    ]},
    {"test_system": "NCI/ADR-RES ovarian", "assay": "NCI-60 one-dose screen, 48 h (100 = growth as untreated, 0 = no growth, -100 = all killed)", "conditions": "10 µM", "values": [
      {"molecule": "S=c1sc2ccccc2n1CN1CCCCC1", "growth": "93.4% (inactive)"},
      {"molecule": "CSc1[nH]c(=O)ncc1F", "growth": "99.3% (inactive)"},
      {"molecule": "COc1ccc(-c2cc(-c3cc(-c4ccc(OC)cc4)nc(N)n3)nc(N)n2)cc1", "growth": "100% (inactive)"},
      {"molecule": "COc1ccccc1NC(=O)C1=C(C)NC(C)=C(C(=O)Nc2ccccc2OC)C1c1cccc([N+](=O)[O-])c1", "growth": "66.3% (inactive)"},
      {"molecule": "C=CCNc1nnc(C)s1", "growth": "103% (inactive)"},
      {"molecule": "COC(=O)C(C)Oc1ccc(OC#N)cc1", "note": "(centres undefined)", "growth": "99.9% (inactive)"},
      {"molecule": "CCc1nn(Cc2ccccc2)c2nc(C)c(CCc3ccccc3)c(Cl)c12", "growth": "92% (inactive)"},
      {"molecule": "c1c(-c2cc(C3CC3)[nH]n2)n[nH]c1C1CC1", "growth": "98.8% (inactive)"},
      {"molecule": "O=C(CCNNC(=O)c1ccncc1)NCc1ccccc1", "growth": "96.5% (inactive)"},
      {"molecule": "CC(=O)Nc1cccc(Cl)c1C", "growth": "104% (inactive)"},
      {"molecule": "CC(=O)C1CCCCC1", "growth": "107% (inactive)"},
      {"molecule": "CCOC(=O)/C(C#N)=C/c1cccc(C)c1", "growth": "97.3% (inactive)"},
      {"molecule": "CC(C(=O)O)(C1CCCCC1)C1(O)CCCCC1", "note": "(centres undefined)", "growth": "106% (inactive)"},
      {"molecule": "CN(C)c1ccc2oc(=O)c3ccccc3c2c1", "growth": "94.9% (inactive)"},
      {"molecule": "O=C(OCC(O)C1OC(c2ccccc2)OC(COC(=O)c2ccccc2)C1O)c1ccccc1", "note": "(centres undefined)", "growth": "107% (inactive)"},
      {"molecule": "O=C(O)c1ccc(S(=O)(=O)O)cc1", "growth": "100% (inactive)"},
      {"molecule": "OC1CCCc2ccccc21", "note": "(centres undefined)", "growth": "108% (inactive)"},
      {"molecule": "CCCCCCCCCCCCCC(=O)Oc1ccc[nH]c1=O", "growth": "99.8% (inactive)"},
      {"molecule": "COc1cc2c(cc1OC)[C@H](C(=O)O)[C@@H](c1ccc(OC(C)C)c(OC)c1)N(C)C2=O", "growth": "111% (inactive)"},
      {"molecule": "COC(=O)Nc1nc2ccc(C(=O)c3ccc(F)cc3)cc2[nH]1", "growth": "-5.09% (active)"},
      {"molecule": "Nc1ccccc1SC(CC(=O)c1ccccc1)c1c(Cl)cccc1Cl", "note": "(centres undefined)", "growth": "69.2% (inactive)"},
      {"molecule": "CC1=CC(=O)c2ccccc2C1=O", "growth": "107% (inactive)"},
      {"molecule": "O=C(Nc1ccccc1)OCCc1ccccc1", "growth": "110% (inactive)"},
      {"molecule": "COc1ccccc1N1CCN(C(=S)Nc2ccccc2)CC1", "growth": "95.8% (inactive)"},
      {"molecule": "O=C1OC(c2ccc(F)cc2)CC1CN1CCOCC1", "note": "(centres undefined)", "growth": "101% (inactive)"},
      {"molecule": "CCCNC(=O)c1ccc(S(N)(=O)=O)cc1", "growth": "99.5% (inactive)"},
      {"molecule": "COC(=O)CCCCC1=CCC2C(=O)C=C(O)C2C1", "note": "(centres undefined)", "growth": "103% (inactive)"},
      {"molecule": "CCOC(=O)CCCS(C)(=O)=O", "growth": "103% (inactive)"},
      {"molecule": "Nc1ccc(NC(=O)c2cccc(N)c2)cc1", "growth": "111% (inactive)"},
      {"molecule": "CCN(CC)CCNc1ccc(CO)c2sc3ccccc3c(=O)c12", "growth": "40.7% (inactive)"},
      {"molecule": "CCOC(=O)c1cc(/C=C/c2ccc(Cl)cc2Cl)on1", "growth": "-34.9% (active)"},
      {"molecule": "O=[N+]([O-])c1ccccc1S(=O)c1ccccc1[N+](=O)[O-]", "growth": "91.5% (inactive)"},
      {"molecule": "COc1cccc(Sc2ccc([N+](=O)[O-])c3no[n+]([O-])c23)c1", "growth": "42.5% (inactive)"},
      {"molecule": "O=C(NC1CCCCC1)OCc1c(COC(=O)NC2CCCCC2)c(-c2ccc(Cl)c(Cl)c2)n2c1CCC2", "growth": "25.2% (inactive)"},
      {"molecule": "O=C1OC(=O)C2C1C1(Cl)C(Cl)=C(Cl)C2(Cl)C2C(=O)OC(=O)C21", "note": "(centres undefined)", "growth": "108% (inactive)"},
      {"molecule": "c1ccc(Cc2ccccc2)cc1", "growth": "104% (inactive)"},
      {"molecule": "COc1ccc2c(NCCCCCCCCNc3c4ccccc4nc4cc(OC)ccc34)c3ccccc3nc2c1", "growth": "9.56% (active)"},
      {"molecule": "CCCC(=O)c1cc(C)ccc1OC", "growth": "112% (inactive)"}
    ]},
    {"test_system": "T-47D breast", "assay": "NCI-60 one-dose screen, 48 h (100 = growth as untreated, 0 = no growth, -100 = all killed)", "conditions": "10 µM", "values": [
      {"molecule": "S=c1sc2ccccc2n1CN1CCCCC1", "growth": "100% (inactive)"},
      {"molecule": "Cc1cc(N)c(S(=O)(=O)O)c(N)c1", "growth": "89.7% (inactive)"},
      {"molecule": "C=CCNc1nnc(C)s1", "growth": "95.4% (inactive)"},
      {"molecule": "CCc1nn(Cc2ccccc2)c2nc(C)c(CCc3ccccc3)c(Cl)c12", "growth": "59.2% (inactive)"},
      {"molecule": "O=C(CCNNC(=O)c1ccncc1)NCc1ccccc1", "growth": "94.4% (inactive)"},
      {"molecule": "CCOC(=O)/C(C#N)=C/c1cccc(C)c1", "growth": "86.5% (inactive)"},
      {"molecule": "CC(C(=O)O)(C1CCCCC1)C1(O)CCCCC1", "note": "(centres undefined)", "growth": "102% (inactive)"},
      {"molecule": "CN(C)c1ccc2oc(=O)c3ccccc3c2c1", "growth": "96.1% (inactive)"},
      {"molecule": "O=C(OCC(O)C1OC(c2ccccc2)OC(COC(=O)c2ccccc2)C1O)c1ccccc1", "note": "(centres undefined)", "growth": "109% (inactive)"},
      {"molecule": "O=C(O)c1ccc(S(=O)(=O)O)cc1", "growth": "106% (inactive)"},
      {"molecule": "OC1CCCc2ccccc21", "note": "(centres undefined)", "growth": "101% (inactive)"},
      {"molecule": "COc1cc2c(cc1OC)[C@H](C(=O)O)[C@@H](c1ccc(OC(C)C)c(OC)c1)N(C)C2=O", "growth": "96% (inactive)"},
      {"molecule": "COC(=O)Nc1nc2ccc(C(=O)c3ccc(F)cc3)cc2[nH]1", "growth": "112% (inactive)"},
      {"molecule": "Nc1ccccc1SC(CC(=O)c1ccccc1)c1c(Cl)cccc1Cl", "note": "(centres undefined)", "growth": "69.4% (inactive)"},
      {"molecule": "CC1=CC(=O)c2ccccc2C1=O", "growth": "98.7% (inactive)"},
      {"molecule": "O=C(Nc1ccccc1)OCCc1ccccc1", "growth": "104% (inactive)"},
      {"molecule": "COc1ccccc1N1CCN(C(=S)Nc2ccccc2)CC1", "growth": "90.9% (inactive)"},
      {"molecule": "O=C1OC(c2ccc(F)cc2)CC1CN1CCOCC1", "note": "(centres undefined)", "growth": "93.6% (inactive)"},
      {"molecule": "CCCNC(=O)c1ccc(S(N)(=O)=O)cc1", "growth": "96% (inactive)"},
      {"molecule": "COC(=O)CCCCC1=CCC2C(=O)C=C(O)C2C1", "note": "(centres undefined)", "growth": "98.9% (inactive)"},
      {"molecule": "CCOC(=O)CCCS(C)(=O)=O", "growth": "102% (inactive)"},
      {"molecule": "Nc1ccc(NC(=O)c2cccc(N)c2)cc1", "growth": "95.9% (inactive)"},
      {"molecule": "CCN(CC)CCNc1ccc(CO)c2sc3ccccc3c(=O)c12", "growth": "48.3% (inactive)"},
      {"molecule": "O=[N+]([O-])c1ccccc1S(=O)c1ccccc1[N+](=O)[O-]", "growth": "73.1% (inactive)"},
      {"molecule": "COc1cccc(Sc2ccc([N+](=O)[O-])c3no[n+]([O-])c23)c1", "growth": "40.2% (inactive)"},
      {"molecule": "O=C(NC1CCCCC1)OCc1c(COC(=O)NC2CCCCC2)c(-c2ccc(Cl)c(Cl)c2)n2c1CCC2", "growth": "20.8% (inactive)"},
      {"molecule": "O=C1OC(=O)C2C1C1(Cl)C(Cl)=C(Cl)C2(Cl)C2C(=O)OC(=O)C21", "note": "(centres undefined)", "growth": "95.4% (inactive)"},
      {"molecule": "c1ccc(Cc2ccccc2)cc1", "growth": "93.4% (inactive)"},
      {"molecule": "COc1ccc2c(NCCCCCCCCNc3c4ccccc4nc4cc(OC)ccc34)c3ccccc3nc2c1", "growth": "-74.6% (active)"},
      {"molecule": "CCCC(=O)c1cc(C)ccc1OC", "growth": "105% (inactive)"}
    ]}
  ]
}
